Active and inactive are the calls of the source. Unless noted, how the calls were made is not given here.
Key:
[1] = tested on: Wnt5a (protein binding on small-molecule microarray); assay: small molecules binding Wnt5a protein – biophysical, small-molecule microarray, 635/667 nm fluorescence, primary screen (AID 1142); details: 635 nm fluorescence, higher = more signal;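 further: fluorescence read at 667 nm with signal to noise per printed feature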
[2] = ATP-based viability of Huh7 replicon cells – cell-based, CellTiter-Glo luminescence, basal, 48 h, cytotoxicity control for HCV replication inhibitor project, primary screen (AID 1143); details: higher = more signal, called active from +8 up or from −8 down;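 further: Huh7 hepatoma cells carrying a hepatitis C replication reporter with no stimulus; test concentration not given here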
[3] = Pseudomonas biofilm growth suppression – PAO1 strain, BacTiter-Glo luminescence, LB-PBS, primary screen (AID 1144); details: P. aeruginosa PAO1 biofilm, 12 h, higher = more signal
[4] = basal CRE-LacZ reporter activity in PC12 – cell-based, unstimulated, primary screen (AID 1145); details: no forskolin, luminescence, 4.5 h, higher = more signal, called active from +8 up or from −8 down
[5] = forskolin-driven CRE-LacZ activity in PC12 – cell-based, CRE-LacZ reporter, forskolin-stimulated, primary screen (AID 1146); details: luminescence, 4.5 h, higher = more signal, called active from +8 up or from −8 down;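 further: PC12 cells with 6xCRE LacZ reporter stimulated by forskolin 10 µM; beta-galactosidase reporter signal reflecting CREB driven transcription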
[6] = biological target: Streptavidin (Streptomyces avidinii) (UniProt P22629); assay: compounds binding control protein streptavidin – biophysical, small-molecule microarray, 635/667 nm fluorescence, artefact control for SMM compound annotation, primary screen (AID 1147); details: higher = more signal;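 further: signal reflects streptavidin binding to arrayed compounds as a control protein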
Chain of Streptavidin (Streptomyces avidinii) (P22629 whole entry, looked up): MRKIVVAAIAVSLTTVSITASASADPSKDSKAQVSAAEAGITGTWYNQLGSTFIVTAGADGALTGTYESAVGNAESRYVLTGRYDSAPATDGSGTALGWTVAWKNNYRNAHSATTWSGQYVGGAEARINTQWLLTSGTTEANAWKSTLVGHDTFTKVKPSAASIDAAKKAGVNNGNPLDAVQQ

[7] = probe aInhba binding on compound microarray – biochemical, small-molecule microarray, 635/667 nm fluorescence, primary screen (AID 1148); details: higher = more signal;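 further: score merges 667nm spot fluorescence with signal-to-noise for antibody binding to printed compounds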
Torsin-1A (Homo sapiens) [8] = biological target: Torsin-1A (Homo sapiens) (UniProt O14656); assay: TOR1A wild-type binding on microarray – cell lysate, small-molecule microarray, lysate, 635/667 nm, primary screen (AID 1149); details: COS7 hTOR1A-WT lysate, 635 nm fluorescence, higher = more signal
Chain of Torsin-1A (Homo sapiens) (O14656 whole entry, looked up): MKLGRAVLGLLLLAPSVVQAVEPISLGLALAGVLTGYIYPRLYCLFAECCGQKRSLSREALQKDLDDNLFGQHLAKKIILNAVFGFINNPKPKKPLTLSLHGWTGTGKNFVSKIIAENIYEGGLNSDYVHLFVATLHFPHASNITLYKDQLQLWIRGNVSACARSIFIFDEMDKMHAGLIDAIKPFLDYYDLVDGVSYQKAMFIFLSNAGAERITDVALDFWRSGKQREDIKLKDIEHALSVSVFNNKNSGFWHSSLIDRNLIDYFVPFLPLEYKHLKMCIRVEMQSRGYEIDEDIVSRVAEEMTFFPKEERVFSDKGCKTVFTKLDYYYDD

Torsin-1A (Homo sapiens) [9] = biological target: Torsin-1A (Homo sapiens) (UniProt O14656); assay: torsin A mutant lysate binding on microarrays – cell lysate, small-molecule microarray, COS7 lysate, 635/667 nm fluorescence, primary screen (AID 1150); details: COS7 hTOR1A mutant lysate, 635 nm fluorescence, higher = more signal;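 further: score pools 667 nm emission and signal to noise measuring lysate protein binding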
[10] = tested on: Sonic hedgehog protein (Shh); assay: Sonic hedgehog microarray binding compounds – biochemical, small-molecule microarray, 635/667 nm fluorescence, primary screen (AID 1151); details: 635 nm fluorescence, higher = more signal;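 further: Shh protein binding to compounds spotted on small-molecule microarray slides; score combines spot fluorescence intensity with signal-to-noise across triplicate slides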
[11] = optical density shifts of acrAB sulA E. coli – strain DRC41, OD650, 48 h, E. coli filamentation inducer project, primary screen (AID 1152); details: higher = more signal, called active from +8 up or from −8 down;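 further: E. coli MC1000 strain DRC41 lacking acrAB efflux pump and sulA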
[12] = probe aLefty1 binding on compound microarray – biochemical, small-molecule microarray, 635/667 nm fluorescence, primary screen (AID 1153); details: higher = more signal;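 further: score merges spot fluorescence with signal-to-noise ratio from the scanned slide images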
[13] = plasmodial surface anion channel blockers, osmotic lysis – cell-based, P. falciparum Indochina, OD700, 1 h, primary screen (AID 1154); details: P. falciparum Indochina infected RBC osmotic lysis, higher = more signal, called active from +8 up or from −8 down
[14] = plasmodial surface anion channel blockers, osmotic lysis – cell-based, P. falciparum Indochina, OD700, 2 h, primary screen (AID 1155);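 further: lysis reports solute entry through the parasite surface anion channel PSAC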; details: P. falciparum Indochina infected erythrocytes, higher = more signal, called active from +8 up or from −8 down
[15] = changes in parasitized red cell lysis, either direction – P. falciparum Indochina, OD700, 3 h, PSAC antagonist project, primary screen (AID 1156); details: P. falciparum-infected erythrocytes, osmotic lysis, higher = more signal, called active from +8 up or from −8 down
[16] = plasmodial surface anion channel blockers, osmotic lysis – cell-based, P. falciparum Indochina, OD700, 18 h, primary screen (AID 1157); details: P. falciparum Indochina infected erythrocytes, osmotic lysis OD700, 18 h; higher = more signal, called active from +8 up or from −8 down
[17] = S6 kinase pathway phospho-S6 level changes – cell-based, A549, cytoblot, luminescence, serum-stimulated, primary screen (AID 1158); details: 5 h, higher = more signal;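 further: serum-stimulated A549 lung adenocarcinoma cells; signal is phosphorylated S6 detected by cytoblot immunostaining with HRP secondary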
[18] = biological target: NADPH oxidase 2 (Homo sapiens) (UniProt P04839); assay: compounds shifting NOX2 Amplex Red fluorescence – cell-based, HEK293-NOX2, PMA-stimulated, NOX inhibitor project, primary screen (AID 1159); details: 45 min, higher = more signal, called active from +8 up or from −8 down; further: test concentration not given here
Chain of NADPH oxidase 2 (Homo sapiens) (P04839 whole entry, looked up): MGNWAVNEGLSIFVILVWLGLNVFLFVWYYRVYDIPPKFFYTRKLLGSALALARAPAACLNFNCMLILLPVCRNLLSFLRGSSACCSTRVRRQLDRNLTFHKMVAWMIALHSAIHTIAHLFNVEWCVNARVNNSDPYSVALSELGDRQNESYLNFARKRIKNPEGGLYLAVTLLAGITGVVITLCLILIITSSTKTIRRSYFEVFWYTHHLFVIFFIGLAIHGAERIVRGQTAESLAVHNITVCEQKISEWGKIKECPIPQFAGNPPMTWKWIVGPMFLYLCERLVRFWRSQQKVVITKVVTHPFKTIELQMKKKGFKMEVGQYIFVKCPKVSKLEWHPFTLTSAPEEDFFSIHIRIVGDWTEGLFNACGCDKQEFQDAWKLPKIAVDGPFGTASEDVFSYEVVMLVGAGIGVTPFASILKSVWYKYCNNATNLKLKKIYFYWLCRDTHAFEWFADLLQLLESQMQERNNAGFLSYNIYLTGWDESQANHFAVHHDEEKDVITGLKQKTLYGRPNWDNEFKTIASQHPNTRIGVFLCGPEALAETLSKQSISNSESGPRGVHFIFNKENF

[19] = biological target: NADPH oxidase 4 (Homo sapiens) (UniProt Q9NPH5); assay: compounds shifting NOX4 Amplex Red fluorescence – cell-based, HEK293-NOX4, tetracycline-induced, NOX inhibitor project, primary screen (AID 1160); details: HEK293-NOX4, Amplex Red H2O2 fluorescence, 45 min; higher = more signal, called active from +8 up or from −8 down
Chain of NADPH oxidase 4 (Homo sapiens) (Q9NPH5 whole entry, looked up): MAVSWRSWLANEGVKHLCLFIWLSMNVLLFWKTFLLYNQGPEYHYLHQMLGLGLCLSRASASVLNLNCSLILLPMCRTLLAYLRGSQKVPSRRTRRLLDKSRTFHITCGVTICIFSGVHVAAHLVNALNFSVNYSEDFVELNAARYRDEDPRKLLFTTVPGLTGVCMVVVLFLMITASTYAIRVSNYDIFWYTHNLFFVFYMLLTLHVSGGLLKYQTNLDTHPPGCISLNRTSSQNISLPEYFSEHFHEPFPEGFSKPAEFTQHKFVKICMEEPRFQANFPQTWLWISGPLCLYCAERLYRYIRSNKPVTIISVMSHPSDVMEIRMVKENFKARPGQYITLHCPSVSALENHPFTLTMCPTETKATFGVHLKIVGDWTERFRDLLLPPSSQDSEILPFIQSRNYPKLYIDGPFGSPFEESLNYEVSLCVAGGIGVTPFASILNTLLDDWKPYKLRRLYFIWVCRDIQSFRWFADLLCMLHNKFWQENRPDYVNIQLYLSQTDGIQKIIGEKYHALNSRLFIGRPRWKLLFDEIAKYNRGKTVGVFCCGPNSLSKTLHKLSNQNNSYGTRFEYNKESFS

[20] = biological target: NADPH oxidase 5 (Homo sapiens) (UniProt Q96PH1); assay: compounds shifting NOX5 Amplex Red fluorescence – cell-based, HEK293-NOX5, NOX inhibitor project, primary screen (AID 1161); details: HEK293-NOX5, ionomycin, 45 min, higher = more signal
Chain of NADPH oxidase 5 (Homo sapiens) (Q96PH1 whole entry, looked up): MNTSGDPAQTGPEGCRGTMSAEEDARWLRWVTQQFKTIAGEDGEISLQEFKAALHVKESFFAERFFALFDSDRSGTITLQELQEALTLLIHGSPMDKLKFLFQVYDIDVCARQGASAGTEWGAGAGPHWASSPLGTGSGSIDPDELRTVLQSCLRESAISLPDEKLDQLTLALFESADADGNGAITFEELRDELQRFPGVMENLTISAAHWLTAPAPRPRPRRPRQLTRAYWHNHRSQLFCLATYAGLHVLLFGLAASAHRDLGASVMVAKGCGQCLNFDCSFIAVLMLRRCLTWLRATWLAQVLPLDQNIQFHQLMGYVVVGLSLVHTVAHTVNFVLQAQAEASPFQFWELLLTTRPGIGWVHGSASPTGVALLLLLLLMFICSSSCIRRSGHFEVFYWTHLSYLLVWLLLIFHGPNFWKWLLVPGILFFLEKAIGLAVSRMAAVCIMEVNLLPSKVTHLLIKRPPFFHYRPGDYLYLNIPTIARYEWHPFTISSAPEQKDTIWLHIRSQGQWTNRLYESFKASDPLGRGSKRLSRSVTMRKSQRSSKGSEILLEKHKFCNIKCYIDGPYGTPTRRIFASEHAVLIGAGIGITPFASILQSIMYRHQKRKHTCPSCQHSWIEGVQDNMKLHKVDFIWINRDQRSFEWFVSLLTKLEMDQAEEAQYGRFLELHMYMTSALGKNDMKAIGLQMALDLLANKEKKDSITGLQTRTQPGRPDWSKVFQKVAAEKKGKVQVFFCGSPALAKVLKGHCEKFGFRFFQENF

Row | SMILES | composite z-score [1] | z-score [2] | z-score [3] | z-score [4] | z-score [5] | composite z-score [6] | composite z-score [7] | composite z-score (Torsin-1A (Homo sapiens) [8]) | composite z-score (Torsin-1A (Homo sapiens) [9]) | composite z-score [10] | z-score [11] | composite z-score [12] | z-score [13] | z-score [14] | z-score [15] | z-score [16] | z-score [17] | z-score [18] | z-score [19] | z-score [20]
1 | CC(C)(C)OC(=O)CC[C@]1(C(=O)NCC(O)CO)N=C(c2ccc(OCCCO)cc2)O[C@H]1c1ccccc1N=[N+]=[N-] (stereo not given in full) | 0.112 | -1.01 (inactive) | -0.00253 (inactive) | -0.0808 (inactive) | -1.48 (inactive) | 1.38 | 0.32 | 0.172 | 0.565 | 0.0555 | 0.618 (inactive) | 0.215 | 29.9 (active) | 27.1 (active) | 1.38 (inactive) | 6.1 (inactive) | -0.465 | -3.04 (inactive) | 1.04 (inactive) | -1.68
2 | COc1ccc(C(O)C2C=CC3C(=O)NC(=O)C3N2Nc2ccc(Cl)cc2Cl)c2ccccc12 (stereo not given) | -0.181 | -1.74 (inactive) | -1.13 (inactive) | 1.01 (inactive) | -0.525 (inactive) | 0.767 | -0.0757 | -0.392 | 0.275 | 0.461 | -0.866 (inactive) | 0.379 | 2.37 (inactive) | 1.44 (inactive) | -0.46 (inactive) | 1.78 (inactive) | -0.101 | -0.0689 (inactive) | -5.63 (inactive) | -1.58
3 | COC(=O)C1(Cc2ccccc2)C=C2C(=C(C)C(=O)C2C)CN1 (stereo not given) | 0.266 | -0.723 (inactive) | 0.454 (inactive) | 0.0075 (inactive) | 0.727 (inactive) | 0.621 | 0.155 | 0.103 | 0.0914 | -0.691 | -0.492 (inactive) | 0.695 | 0.756 (inactive) | -0.425 (inactive) | -0.662 (inactive) | -1.2 (inactive) | 2.47 | 0.436 (inactive) | -0.568 (inactive) | -4
4 | COC(=O)C[C@H]1O[C@@]2(C[C@@H]1[Si](C)(C)C)C(=O)N(C)c1ccccc12 | 0.0074 | -1.43 (inactive) | -0.355 (inactive) | 2.3 (inactive) | -0.923 (inactive) | 0.327 | -0.0468 | 0.185 | 0.117 | 1.44 | 3.12 (inactive) | 0.14 | -1.14 (inactive) | -0.694 (inactive) | -1.23 (inactive) | -1.92 (inactive) | 0.953 | -0.465 (inactive) | 0.764 (inactive) | 1.21
5 | COc1ccc([Si](C)(C)[C@H]2[C@H](CC(=O)N3Cc4ccccc4C[C@H]3CO)O[C@@]3(C(=O)N(c4ccccc4)c4ccccc43)[C@@H]2C)cc1 | 0.479 | -5.64 (inactive) | 0.449 (inactive) | 3.6 (inactive) | -1.16 (inactive) | 0.968 | 0.0342 | 1.57 | 0.862 | 2.04 | 0.968 (inactive) | 0.701 | 11.9 (active) | 2.16 (inactive) | 1.24 (inactive) | 1.09 (inactive) | 1.35 | -1.56 (inactive) | -0.499 (inactive) | -2.51
6 | CN(C)CCCC[C@@H]1NC(=O)[C@@H]2C[C@H](C(=O)NCCCCCN)[C@H](c3cccc(OCCO)c3)N2C1=O | 0.132 | -0.716 (inactive) | -0.241 (inactive) | -0.118 (inactive) | -0.469 (inactive) | 0.909 | -0.101 | 0.433 | 0.0162 | 1.58 | 2.96 (inactive) | 0.25 | 1.11 (inactive) | -0.469 (inactive) | -1.52 (inactive) | -2.07 (inactive) | 2.77 | 0.635 (inactive) | 0.585 (inactive) | 1.57
7 | CC=CC(O)C1C=CC2C(=O)NC(=O)C2N1Nc1ccc(Cl)cc1Cl (stereo not given) | -0.242 | 0.323 (inactive) | 0.101 (inactive) | -0.133 (inactive) | 0.467 (inactive) | 0.0171 | -0.176 | 0.34 | 0.0964 | 0.443 | -1.56 (inactive) | 0.169 | 0.76 (inactive) | 0.786 (inactive) | 0.0682 (inactive) | 1.29 (inactive) | -0.637 | -1.35 (inactive) | -4.61 (inactive) | -3.02
8 | C=CCC(OC(C)=O)[C@@H]1[C@@H](N(Cc2cc3ccccc3o2)C(=O)Cc2ccc(OC)cc2)c2cc(OCCCO)ccc2N1C(=O)c1ccc2ccccc2n1 (stereo not given in full) | -0.124 | -1.03 (inactive) | 0.267 (inactive) | 4.52 (inactive) | -0.24 (inactive) | 0.229 | -0.0103 | 0.135 | -0.136 | 0.0685 | 0.697 (inactive) | 0.231 | 2.75 (inactive) | 0.567 (inactive) | 0.867 (inactive) | 0.186 (inactive) | 0.856 | 0.226 (inactive) | -1.14 (inactive) | 1.52

— PubChem BioAssay
